From PubChem BioAssay
TMEM16A act: mouse TMEM16A channel activation, primary screen; Q8BHY3; HEK293 TMEM16A/YFP-H148Q/I152L, iodide quench fluorescence; active compounds read low; B-score at 10 µM; 340,000 compounds, 0.3% hits;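 active = fluorescence-ratio B-score plate-corrected deviation score at least 3 library SD below zero, with starting fluorescence score within 5 deviations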;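 also: channel opened by trigger with iodide after compound preincubation; score built on the fluorescence ratio of max minus min over baseline; more negative score means more quench and so TMEM16A activation or potentiation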
Target sequence (Q8BHY3 whole entry, looked up): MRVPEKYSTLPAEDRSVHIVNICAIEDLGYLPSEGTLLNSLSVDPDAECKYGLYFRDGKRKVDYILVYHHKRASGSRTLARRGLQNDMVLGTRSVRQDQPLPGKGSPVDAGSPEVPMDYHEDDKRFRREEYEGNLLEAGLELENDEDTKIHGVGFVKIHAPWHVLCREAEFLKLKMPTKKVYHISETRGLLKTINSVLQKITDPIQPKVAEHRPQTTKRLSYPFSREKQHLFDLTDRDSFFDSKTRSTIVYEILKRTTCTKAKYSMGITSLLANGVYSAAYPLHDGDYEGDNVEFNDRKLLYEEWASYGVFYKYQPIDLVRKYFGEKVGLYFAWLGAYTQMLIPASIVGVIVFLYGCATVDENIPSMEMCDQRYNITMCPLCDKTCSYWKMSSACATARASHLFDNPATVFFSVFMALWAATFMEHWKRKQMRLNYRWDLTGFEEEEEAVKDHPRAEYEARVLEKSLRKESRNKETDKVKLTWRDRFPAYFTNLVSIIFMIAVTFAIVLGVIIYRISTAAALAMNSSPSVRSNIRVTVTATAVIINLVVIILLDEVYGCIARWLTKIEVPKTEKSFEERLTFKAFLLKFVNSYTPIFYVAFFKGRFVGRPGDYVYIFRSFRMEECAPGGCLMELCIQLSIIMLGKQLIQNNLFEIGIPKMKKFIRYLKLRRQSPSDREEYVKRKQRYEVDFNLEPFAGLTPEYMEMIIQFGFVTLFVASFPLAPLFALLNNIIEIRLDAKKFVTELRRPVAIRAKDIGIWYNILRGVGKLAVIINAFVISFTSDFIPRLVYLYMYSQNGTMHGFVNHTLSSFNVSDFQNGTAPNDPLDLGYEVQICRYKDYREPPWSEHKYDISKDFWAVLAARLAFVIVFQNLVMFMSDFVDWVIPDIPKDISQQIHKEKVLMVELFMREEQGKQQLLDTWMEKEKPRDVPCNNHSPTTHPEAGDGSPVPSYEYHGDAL
CHT block: inhibitors of human choline transporter CHT; B-score at 10 µM; 310,000 compounds, 0.86% hits; CHT-expressing cells, membrane potential dye, choline response; active compounds read low; Q9GZV3;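 active = B-score over 3 SD under the library average, and starting fluorescence ratio not unusually high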;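 also: choline stimulus applied at its EC90 after an EC20 pre-addition; B-score computed on integrated fluorescence ratio after choline addition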
TMEM16A inh: inhibitors of mouse TMEM16A calcium-activated chloride channel; Q8BHY3; HEK293 TMEM16A/YFP iodide influx fluorescence, ionomycin; normalized B-score (activity score, 25-100; higher = stronger inhibition) at 10 µM; 310,000 compounds, 1.2% hits;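 active = ratio plate-corrected score three or more library SD toward inhibition, starting fluorescence score within five deviations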;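 also: score derived from kinetic fluorescence span divided by baseline fluorescence per well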
CHT allo act: allosterically activates the human high affinity choline transporter; AID 488977; Q9GZV3; 310,000 compounds, 0.49% hits; B-score at 10 µM; CHT-expressing cells, membrane potential dye, choline EC20; active compounds read high; LV-AA mutant CHT in HEK293 cells;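 active = initial fluorescence not abnormally high and integrated response B-score, plate-corrected, over 3 SD above library mean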
CHT inh conf: confirmation of human choline transporter CHT inhibitors | AID 493221 | CHT activity remaining % of control (active compounds read low), % at 10 µM | shares compounds with CHT block | 2,400 compounds, 70% hits | CHT-expressing cells, choline membrane potential dye; LV-to-AA substituted CHT, HEK293 cells;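 active = choline transporter activity left, mean of duplicates at 10 µM, below buffer-only control mean minus 3 SD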;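 also: depolarization triggered by choline at its EC90 following an EC20 pre-addition; 0% = hemicholinium-3 full block and 100% = buffer-only control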
HEK293 CHT ctr: CHT inhibitor counter-screen hit in parental HEK293 cells. shares compounds with CHT block. 2,400 compounds, 4% hits. AID 493222. membrane potential dye, choline response; active = decrease or increase beyond buffer ±3SD. membrane potential ratio readout (active if shifted either direction beyond buffer ±3SD; no single direction) at 10 µM;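 also: parental cells lack the transporter so any hit is non-specific; ratio is peak minus trough fluorescence over baseline after EC90 choline challenge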
The depositor's hits bear a star; i = inactive; nt = no result shown. Compounds with a hit are over-represented: about 2.3% of the library has one in this group of screens.

SMILES	TMEM16A act	CHT block	TMEM16A inh	CHT allo act	CHT inh conf	HEK293 CHT ctr
Cc1cccc(C)c1OC(=O)CSc1nnc(-c2ccccc2O)o1	i	i	i	i	nt	nt
O=C(CN1C(=O)NC2(CCCCC2)C1=O)N1CCOCC1	i	nt	nt	nt	nt	nt
O=[N+]([O-])c1ccc(O)c(/C=N/n2cnc3ccccc32)c1	i	-5.01*	25*	i	i	i
CCOC(=O)C1CCCN(C(=O)c2csc(-c3ccc4c(c3)CCO4)n2)C1 (stereo unspecified)	i	-7.23*	i	i	56.5%*	i
COc1cc(/C=C/CN2CCN(CCC(C)C)C(CCO)C2)ccc1O (stereo unspecified)	i	i	i	i	nt	nt
O=C(O)c1ccc(Nc2ccc([N+](=O)[O-])c3nonc23)cc1	i	i	i	i	nt	nt
Cc1ccc(S(=O)(=O)NC(C)C(=O)Nc2ccc3c(c2)OCO3)cc1 (stereo unspecified)	i	-9.02*	i	i	i	i
CC(C)(C)OC(=O)NCCc1nnc(SCc2ccc(Cl)cc2)o1	i	-6.15*	i	i	65.2%*	i
CC(NC(=O)CN(c1cccc(C(F)(F)F)c1)S(=O)(=O)c1ccc(Cl)c([N+](=O)[O-])c1)c1ccccc1 (stereo unspecified)	i	-6.17*	i	i	i	i
COc1ccccc1CCC(=O)OCC(=O)c1c(N)n(CC(C)C)c(=O)n(C)c1=O	i	-5.72*	i	i	42.9%*	i
CC(=O)OC1CC2(C)C(=O)CCC2C2CCc3cc(O)ccc3C12 (stereo unspecified)	i	-8.13*	i	i	28.4%*	i
CC(C)OP(=O)(OC(C)C)/C(C=O)=N\Nc1ccc([N+](=O)[O-])cc1	i	-8.43*	i	i	i	i
Cc1cc(N2CCN(C)CC2)nc2ccc(NC(=S)NC3CC3)cc12	i	i	i	i	nt	nt
Cc1cccc(C(=O)NNC(=S)NC(=O)c2cccs2)c1	i	-7.53*	i	i	28.6%*	i
CCn1c(SCC(=O)NCC(=O)Nc2ccc(F)cc2)nnc1-c1cccs1	i	-6.02*	i	i	i	i
CCN1CCn2c3c(c4cc(Cl)ccc42)CCCC31 (stereo unspecified)	i	-5.76*	i	i	70.2%*	i
COc1cc2c(cc1OC)C(c1cccs1)N(C(=O)c1cccnc1)CC2 (stereo unspecified)	i	-5.74*	i	i	i	i
COc1cc(CCC(=O)OCC(=O)NCc2ccc(Cl)cc2)cc(OC)c1OC	i	-6.53*	i	i	66.1%*	i
CC(=O)N1CCN(c2nc3cc4c(cc3nc2NS(=O)(=O)c2ccccc2)OCCO4)CC1	i	i	i	i	nt	nt
CC(NC(=O)c1ccccc1Br)c1nnc(SCC(=O)NC2CCCCC2)n1C (stereo unspecified)	i	i	i	i	nt	nt
CCc1ccc(C(C(=O)NC2CCCC2)N(CCOC)C(=O)CCC(=O)Nc2cc(C)on2)cc1 (stereo unspecified)	i	i	i	i	nt	nt
COc1ccc(-c2cccc(C3CC=CC4C3C(=O)N(Cc3ccccc3)C4c3ccc(C(F)(F)F)cc3)c2)cc1 (stereo unspecified)	i	i	i	i	nt	nt
CC1CCC(NC(=O)c2ccc(CS(=O)(=O)Cc3ccccc3F)o2)CC1 (stereo unspecified)	i	-5.37*	i	i	41.0%*	i
Cc1ccc(NC(=O)CSc2n[nH]c(=O)n2C2CC2)cc1S(=O)(=O)N1CCOCC1	i	-6.75*	i	i	i	i
Cc1ccc(C(=O)CSc2nc3ccccc3c(=O)[nH]2)cc1C	i	i	i	i	nt	nt
SMILES	TMEM16A act	CHT block	TMEM16A inh	CHT allo act	CHT inh conf	HEK293 CHT ctr
c1ccc(-c2cn(-c3ccccc3)c3[n+]2CCCS3)cc1	i	i	i	i	nt	nt
CC[N+]1(CC)CC2=Cc3c(ccc4ccccc34)C(C)C2C1 (stereo unspecified)	i	-5.97*	i	i	60.4%*	i
CCCCCn1c(=O)c(F)cn(Cc2ccc(OC)c([N+](=O)[O-])c2)c1=O	i	-7.56*	i	i	53.6%*	i
COCCCNc1nc2nonc2nc1N(C)CC1CCCN1C (stereo unspecified)	i	i	i	i	nt	nt
O=C(NNC1=C(C(=O)C(F)(F)F)CCC1)c1cccc(Cl)c1	i	-9.77*	100*	i	40.1%*	i
Cc1ccc(-c2noc(CSc3nnc(-c4ccncc4)n3-c3ccc(C)cc3)n2)cc1	i	i	i	i	nt	nt
CCN(CC)S(=O)(=O)c1cccc(-c2nnc(SCCCC(=O)c3ccccc3)o2)c1	i	i	i	i	nt	nt
CC1CCC(NC(=O)c2cccc(S(=O)(=O)N3CCN(c4ccc(F)cc4)CC3)c2)CC1 (stereo unspecified)	i	-5.56*	i	i	i	i
COc1ccc(-c2csc(Cc3nnc4n3CCCCC4)n2)cc1	i	-5.01*	i	i	41.9%*	i
CC(C)Cc1ccc(CN2CCCC(NC(=O)c3ccoc3)C2)cc1 (stereo unspecified)	i	i	i	i	nt	nt
Cc1cc(C)c(NC(=O)c2ccc(CN3CCc4ccccc4C3)cc2)c(C)c1	i	-11.4*	i	i	18.4%*	i
O=C(NCC1CC1)c1cc([N+](=O)[O-])cc([N+](=O)[O-])c1	i	i	i	i	nt	nt
Cc1c(C)c(C)c(/C=[N+](/C)[O-])c(C)c1C	i	i	i	i	nt	nt
Cc1ccc(-c2cnc(C3CC3)o2)cc1S(=O)(=O)Nc1ccccc1	i	i	i	i	nt	nt
O=[N+]([O-])c1ccc(N2CCCCC2)nc1	i	-5.79*	i	i	60.4%*	i
CC(C)(C)C(=O)NC(=S)Nc1cc(C(F)(F)F)ccc1N1CCOCC1	i	-5.03*	i	i	i	i
